Counter-ions that a name gives are not always drawn. ± gives the standard deviation of the averaged measurements.

This test concerns Toxoplasma gondii RH (in HFF). The test is described as follows: parasite growth relative to the screen mean (all compounds = 100%); higher = less inhibition of parasite growth. The following applies: 5 µM; 72 h; oxygen 21 %. In short, it runs like this: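 Growth values are relative to the mean of the whole screen and averaged over duplicate screens, with all compounds together set to 100%. Parasites (RH β-Gal–GFP Toxoplasma, MOI 1:5) were added within 2 h of pinning compounds at 5 µM final onto confluent human foreskin fibroblasts and grown 72 h at 21% O2. Parasite number came from CPRG β-Gal readings against in-plate standard curves.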
For the compound `NCCc1c[nH]c2ccc(O)cc12` [Serotonin], the parasite growth stood at 106 ± 15%.

The compound `COc1ccc(C(=O)c2c(C)n(CCN3CCOCC3)c3cc(I)ccc23)cc1` had a parasite growth of 149 ± 18%.

With `O=c1cccc2n1C[C@@H]1CNC[C@H]2C1` [(-)-Cytisine], the parasite growth was 128 ± 26%.

With `COc1ccc2c(c1)c(CCN1CCOCC1)c(C)n2C(=O)c1cccc(Cl)c1Cl`, the parasite growth is 145 ± 22%.

Turning to `O=C(CCCN1CCC2(CC1)C(=O)N(Cc1cccc(F)c1)CN2c1ccccc1)c1ccc(F)cc1` [3'-Fluorobenzylspiperone maleate], the parasite growth was less than 0%.

The compound `Oc1cc2c(cc1O)[C@H]1c3ccccc3CN[C@@H]1CC2` (racemic) [Dihydrexidine hydrochloride] showed a parasite growth of 153 ± 4.6%.

Turning to `C[C@@H]1O[C@@H](O[C@H]2C[C@@H](O)[C@]3(CO)[C@H]4[C@H](O)C[C@]5(C)[C@@H](C6=CC(=O)OC6)CC[C@]5(O)[C@@H]4CC[C@]3(O)C2)[C@H](O)[C@H](O)[C@H]1O` [Ouabain], the parasite growth was determined as 52.8 ± 8.2%.

`c1ccc2c(c1)OCC(C1=NCCN1)O2` (centres undefined) [Idazoxan hydrochloride]: the parasite growth is 111 ± 8.1%.

The compound `CCCN1CCO[C@@H]2c3cc(O)ccc3OC[C@H]21` displayed a parasite growth of 96 ± 2.6%.
